What was measured:
[1] = molecular target: Eukaryotic translation initiation factor 3 subunit C (UniProt Q99613); assay: cross-linking mass spectrometry
[2] = molecular target: Peptidyl-prolyl cis-trans isomerase A (UniProt P62937); assay: cross-linking mass spectrometry
[3] = molecular target: Thymosin beta-4 (UniProt P62328); assay: cross-linking mass spectrometry
[4] = molecular target: 26S proteasome non-ATPase regulatory subunit 2 (UniProt Q13200); assay: cross-link between two proteins; cross-linking mass spectrometry
[5] = molecular target: Adenylyl cyclase-associated protein 1 (UniProt Q01518); assay: as above
[6] = molecular target: Elongation factor 1-alpha 2 (UniProt Q05639); assay: as above
[7] = molecular target: Heat shock protein HSP 90-beta (UniProt P08238); assay: as above
[8] = molecular target: Putative heat shock protein HSP 90-beta-3 (UniProt Q58FF7); assay: as above
[9] = molecular target: Histone H1.2 (UniProt P16403); assay: as above
[10] = molecular target: Histone H2B type F-S (UniProt P57053); assay: as above
[11] = molecular target: T1, Junctophilin-2 (UniProt Q9BR39); assay: as above
T1 sequence: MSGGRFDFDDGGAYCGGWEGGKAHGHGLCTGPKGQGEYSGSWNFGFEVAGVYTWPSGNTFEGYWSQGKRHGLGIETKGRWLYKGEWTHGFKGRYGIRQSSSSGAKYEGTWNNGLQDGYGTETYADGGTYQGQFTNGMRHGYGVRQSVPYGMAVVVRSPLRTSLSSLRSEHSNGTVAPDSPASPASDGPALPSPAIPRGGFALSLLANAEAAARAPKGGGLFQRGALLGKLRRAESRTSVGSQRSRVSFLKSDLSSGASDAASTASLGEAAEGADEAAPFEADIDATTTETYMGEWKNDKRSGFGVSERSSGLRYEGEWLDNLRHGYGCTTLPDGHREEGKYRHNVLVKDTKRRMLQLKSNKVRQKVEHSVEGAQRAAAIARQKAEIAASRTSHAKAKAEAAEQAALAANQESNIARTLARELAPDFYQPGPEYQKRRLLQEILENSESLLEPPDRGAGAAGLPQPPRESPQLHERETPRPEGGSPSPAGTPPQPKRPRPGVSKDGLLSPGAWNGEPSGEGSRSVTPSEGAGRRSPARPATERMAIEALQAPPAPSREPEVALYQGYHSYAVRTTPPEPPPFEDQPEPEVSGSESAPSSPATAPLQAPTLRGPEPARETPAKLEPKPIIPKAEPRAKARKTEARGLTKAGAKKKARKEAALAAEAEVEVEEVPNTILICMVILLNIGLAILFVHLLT

[12] = molecular target: Large ribosomal subunit protein eL24 (UniProt P83731); assay: as above
[13] = molecular target: Ribosomal protein eL42-like (UniProt Q969Q0); assay: as above
[14] = molecular target: Thymosin beta-10 (UniProt P63313); assay: as above
[15] = molecular target: Ubiquitin-conjugating enzyme E2 L3 (UniProt P68036); assay: as above
[16] = molecular target: Ubiquitin-like FUBI-ribosomal protein eS30 fusion protein (UniProt P62861); assay: as above
[17] = molecular target: Ubiquitin-ribosomal protein eS31 fusion protein (UniProt P62979); assay: as above

Small ribosomal subunit protein uS15, P62277
listed as a hit [1]: yes

Actin, cytoplasmic 1, P60709
listed as a hit [2]: yes
listed as a hit [3]: yes

26S proteasome regulatory subunit 8, P62195
listed as a hit [4]: yes

Actin, alpha cardiac muscle 1, P68032
listed as a hit [5]: yes

Large ribosomal subunit protein uL13, P40429
listed as a hit [6]: yes

O60361
listed as a hit [7]: yes
listed as a hit [8]: yes

Non-histone chromosomal protein HMG-17, P05204
listed as a hit [9]: yes

Histone H2A type 1, P0C0S8
listed as a hit [10]: yes

Histone H2B type 1-C/E/F/G/I, P62807
listed as a hit [11]: yes

Large ribosomal subunit protein eL8, P62424
listed as a hit [12]: yes

Large ribosomal subunit protein uL1, P62906
listed as a hit [13]: yes

Actin, cytoplasmic 2, P63261
listed as a hit [14]: yes

Ubiquitin-ribosomal protein eS31 fusion protein, P62979
listed as a hit [15]: yes

Elongation factor 2, P13639
listed as a hit [16]: yes

Histone H2A type 1-D, P20671
listed as a hit [17]: yes

Histone H2A type 1-B/E, P04908
listed as a hit [17]: yes

From publication PMC12215968
